In PubChem BioAssay (NCATS):
Inconclusive results are not listed. Activity calls are given as the source filed them. Calls come from the whole dose curve; as a rule, active = well fitted curve in the direction sought with a large enough effect; inconclusive = small, poorly fitted or top-dose-only effect, or another doubt; inactive = no such curve, though single readings can be large; an effect the other way counts as inactive or inconclusive.

Key:
CRL-7250 = normal cell line; assay: Cytotoxic Profiling of Annotated Libraries Using Quantitative High-Throughput Screening (AID 1296008); conditions: Five cell lines viability, CellTiter-Glo ATP luminescence, 48-72 h; max response: stronger effect = lower value; note: nearly all actives have a fitted effect of over 60% in size; for max response: % is set by controls: 0 for no effect and ±100 for the full control effect
Summary of the method: (§1)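 Compounds were pin-transferred onto cells and incubated 48 or 72 hr at 37 degree Celsius, 95% humidity. CellTiter-Glo was added, plates sat 10 min at room temperature, then ATP-coupled luminescence was imaged as the viability read-out.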

HEK293 = assay: as above; conditions: Five cell lines viability, CellTiter-Glo ATP luminescence, 48-72 h; max response: stronger effect = lower value
Summary of the method: as §1

HaCat [1] = assay: as above; conditions: Five cell lines viability, CellTiter-Glo ATP luminescence, 48-72 h; max response: stronger effect = lower value
Summary of the method: as §1

KB-3-1 = assay: as above; conditions: Five cell lines viability, CellTiter-Glo ATP luminescence, 48-72 h; max response: stronger effect = lower value
Summary of the method: as §1

NIH3T3 = assay: as above; conditions: Five cell lines viability, CellTiter-Glo ATP luminescence, 48-72 h; max response: stronger effect = lower value
Summary of the method: as §1

HACAT [2] = assay: qHTS assay to identify novel small-molecules to repurpose for Merkel cell carcinoma treatment (AID 1296009); conditions: MCC and control cell lines, CellTiter-Glo viability, 72 h; at 44.8 µM (top of the series) unless noted; note: nearly all actives have a fitted effect of over 60% in size
Summary of the method: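 Cells exposed to NPC (8-point) and MIPE (11-point) compound dilutions for 72 hr at 37 degree celsius; viability read by CellTiter-Glo luminescence, normalized to no-cell and DMSO in-plate controls.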

C33A = assay: Primary qHTS to identify gynecologic anti-cancer compounds using libraries of approved drugs and bioactive compounds (AID 1345084); conditions: Gynecologic cancer cell panel viability, ATPlite luminescence, 48 h; series mostly up to 57.5 µM; note: % is set by controls: 0 for no effect and ±100 for the full control effect; nearly all actives have a fitted effect of over 55% in size
Summary of the method: (§2)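 Five-concentration response, 48 h; readout is ATP-driven luciferase luminescence.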

CAOV3 = assay: as above; conditions: Gynecologic cancer cell panel viability, ATPlite luminescence, 48 h; series mostly up to 57.5 µM
Summary of the method: as §2

CASKI = assay: as above; conditions: Gynecologic cancer cell panel viability, ATPlite luminescence, 48 h; series mostly up to 57.5 µM
Summary of the method: as §2

Es-2 = assay: as above; conditions: Gynecologic cancer cell panel viability, ATPlite luminescence, 48 h; series mostly up to 57.5 µM
Summary of the method: as §2

HeLa = assay: as above; conditions: Gynecologic cancer cell panel viability, ATPlite luminescence, 48 h; series mostly up to 57.5 µM
Summary of the method: as §2

Hek293T = assay: as above; conditions: Gynecologic cancer cell panel viability, ATPlite luminescence, 48 h, control line for the selectivity index; series mostly up to 57.5 µM
Summary of the method: as §2

JEG-3 = assay: as above; conditions: Gynecologic cancer cell panel viability, ATPlite luminescence, 48 h; series mostly up to 57.5 µM
Summary of the method: as §2

COC(=O)C1=CO[C@@H](O[C@@H]2O[C@H](CO)[C@@H](O)[C@H](O)[C@H]2O)[C@@H]2C(C)CC(=O)[C@]12O (some centres undefined)
inactive: max response (CRL-7250) 4.9% | max response (HEK293) -0.581% | outcome (HaCat [1]) | max response (KB-3-1) 1.82% | outcome (NIH3T3) | outcome (HACAT [2]) inactive [at 17.4 µM] | Potency (C33A) | Potency (CAOV3) | outcome (CASKI) | Potency (Es-2) | Potency (HeLa) | Potency (Hek293T) | Potency (JEG-3)

CCc1nn(CCO)c(CC)c1Oc1cc(C#N)cc(C#N)c1
inactive: outcome (CRL-7250) | max response (HEK293) 2.02% | outcome (HaCat [1]) | outcome (KB-3-1) | max response (NIH3T3) -3.44% | outcome (HACAT [2]) | Potency (C33A) | Potency (CAOV3) | outcome (CASKI) | Potency (Es-2) | Potency (HeLa) | Potency (Hek293T) | Potency (JEG-3)

CC(=O)OC1CC2C(C)(C)C(=O)C=CC2(C)C2CC(=O)C3=C(CCC3C3=CC(O)OC3=O)C12C (centres undefined)
inactive: max response (CRL-7250) 3.26% | max response (HEK293) 2.36% | outcome (HaCat [1]) inactive; activator | outcome (KB-3-1) | max response (NIH3T3) 0.622% | outcome (HACAT [2]) inactive; activator [at 17.4 µM] | Potency (C33A) | Potency (CAOV3) | outcome (CASKI) | Potency (Es-2) | Potency (HeLa) | Potency (Hek293T) | Potency (JEG-3)

C/C=C(/C)C(=O)O[C@H]1C[C@]2(C)O[C@@H]2[C@@H](OC(C)=O)[C@@]2(C)CC[C@@](O)(C(C)C)[C@H]12
inactive: outcome (CRL-7250) | max response (HEK293) -3.47% | outcome (HaCat [1]) | max response (KB-3-1) -1.06% | max response (NIH3T3) -1.87% | outcome (HACAT [2]) | Potency (C33A) | Potency (CAOV3) | outcome (CASKI) | Potency (Es-2) | Potency (HeLa) | Potency (Hek293T) | Potency (JEG-3)

CC(O)C1CCC2C3CCC4CC(OC5OC(C(=O)O)C(O)C(O)C5O)CCC4(C)C3CCC12C (centres undefined)
inactive: max response (CRL-7250) -11.7% | max response (HEK293) -10.1% | outcome (HaCat [1]) | max response (KB-3-1) -9.6% | max response (NIH3T3) -3.21% | outcome (HACAT [2]) | Potency (C33A) | Potency (CAOV3) | outcome (CASKI) | Potency (Es-2) | Potency (HeLa) | Potency (Hek293T) | Potency (JEG-3)

COC(=O)C1=COC(OC2OC(CO)C(O)C(O)C2O)C2C(COC(=O)/C=C/c3ccc(O)c(O)c3)C(O)C(O)C12 (centres undefined)
inactive: outcome (CRL-7250) | max response (HEK293) 0.488% | outcome (HaCat [1]) | outcome (KB-3-1) | max response (NIH3T3) 2.28% | outcome (HACAT [2]) inactive [at 17.4 µM] | Potency (C33A) | Potency (CAOV3) | outcome (CASKI) | Potency (Es-2) | Potency (HeLa) | Potency (Hek293T) | Potency (JEG-3)

COC(=O)[C@H](c1ccccc1Cl)N1CCC2SC(=O)C=C2C1 (some centres undefined)
inactive: max response (CRL-7250) -4.86% | max response (HEK293) -11.7% | outcome (HaCat [1]) | max response (KB-3-1) 7.5% | max response (NIH3T3) -12.1% | outcome (HACAT [2]) | Potency (C33A) | Potency (CAOV3) | outcome (CASKI) | Potency (Es-2) | Potency (HeLa) | Potency (Hek293T) | Potency (JEG-3)

CC1=CC2=C(C)C(=O)C(C)(O)C(O)C2CO1 (centres undefined)
inactive: max response (CRL-7250) -6.39% | max response (HEK293) -9.93% | outcome (HaCat [1]) | max response (KB-3-1) 5.71% | max response (NIH3T3) 1.32% | outcome (HACAT [2]) | Potency (C33A) | Potency (CAOV3) | outcome (CASKI) | Potency (Es-2) | Potency (HeLa) | Potency (Hek293T) | Potency (JEG-3)

COc1ccc(-n2c(SCC#N)nc3sc4c(c3c2=O)CCCC4)cc1
inactive: max response (CRL-7250) 1.37% | max response (HEK293) 3.85% | outcome (HaCat [1]) | max response (KB-3-1) 9.32% | max response (NIH3T3) 4.07% | outcome (HACAT [2]) | Potency (C33A) | Potency (CAOV3) | outcome (CASKI) | Potency (Es-2) | Potency (HeLa) | Potency (Hek293T) | Potency (JEG-3)

CC1C2=CC(=O)OC2(O)CC2C1CCC1C(C)(C)CCC(O)C21C (centres undefined)
inactive: max response (CRL-7250) -5.55% | max response (HEK293) -27.5% | outcome (HaCat [1]) | max response (KB-3-1) -9.97% | max response (NIH3T3) 0.733% | outcome (HACAT [2]) | Potency (C33A) | Potency (CAOV3) | outcome (CASKI) | Potency (Es-2) | Potency (HeLa) | Potency (Hek293T) | Potency (JEG-3)

COC(=O)[C@@H](NC(=O)[C@H](CC(C)C)NC(=O)N(Cc1ccccc1)C[C@@H](O)[C@H](Cc1ccccc1)NC(=O)OC(C)(C)C)C(C)C
inactive: outcome (CRL-7250) | max response (HEK293) 0.117% | outcome (HaCat [1]) | max response (KB-3-1) -5.6% | max response (NIH3T3) -6.39% | outcome (HACAT [2]) inactive [at 9.27 µM] | activity change, negative = cytotoxicity (C33A) 9.01% [at 11.6 µM] | activity change, negative = cytotoxicity (CAOV3) -0.568% [at 11.6 µM] | activity change, negative = cytotoxicity (CASKI) 1.08% [at 11.6 µM] | activity change, negative = cytotoxicity (Es-2) 0.55% [at 11.6 µM] | activity change, negative = cytotoxicity (HeLa) 4.24% [at 11.6 µM] | activity change, negative = cytotoxicity (Hek293T) -2.96% [at 11.6 µM] | activity change, negative = cytotoxicity (JEG-3) -2.99% [at 11.6 µM]

CC1(C)CC=C(c2cnc3ccccc3c2)c2cc(C(=O)Nc3ccc(C(=O)O)cc3)ccc21
inactive: outcome (CRL-7250) | max response (HEK293) 2.92% | outcome (HaCat [1]) | outcome (KB-3-1) | max response (NIH3T3) -2.18% | outcome (HACAT [2]) | Potency (C33A) | Potency (CAOV3) | outcome (CASKI) | Potency (Es-2) | Potency (HeLa) | Potency (Hek293T) | Potency (JEG-3)

C/C=C(\C)C(=O)OCC1OC(OC2OC(CO)C(O)C(O)C2O)C(O)C(O)C1O (centres undefined)
inactive: outcome (CRL-7250) | max response (HEK293) -3.96% | outcome (HaCat [1]) | outcome (KB-3-1) | max response (NIH3T3) -3.87% | outcome (HACAT [2]) inactive [at 17.4 µM] | Potency (C33A) | Potency (CAOV3) | outcome (CASKI) | Potency (Es-2) | Potency (HeLa) | Potency (Hek293T) | Potency (JEG-3)
